Source: PubChem BioAssay AID571 (The Scripps Research Institute Molecular Screening Center, 2007)
Screen size: about 65,000 compounds; about 640 (0.98%) were called active. The sample as a whole holds a higher share of actives than the screen did. Values without a mark were called inactive.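 How the source made its calls: active means inhibition above a set limit, the mean inhibition across every tested compound plus 3 SD (cut at about 29% in these data); inactive means the rest.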

Molecular target: 5-hydroxytryptamine receptor 1E (Homo sapiens) (UniProt P28566)
Sequence (P28566 whole entry, looked up): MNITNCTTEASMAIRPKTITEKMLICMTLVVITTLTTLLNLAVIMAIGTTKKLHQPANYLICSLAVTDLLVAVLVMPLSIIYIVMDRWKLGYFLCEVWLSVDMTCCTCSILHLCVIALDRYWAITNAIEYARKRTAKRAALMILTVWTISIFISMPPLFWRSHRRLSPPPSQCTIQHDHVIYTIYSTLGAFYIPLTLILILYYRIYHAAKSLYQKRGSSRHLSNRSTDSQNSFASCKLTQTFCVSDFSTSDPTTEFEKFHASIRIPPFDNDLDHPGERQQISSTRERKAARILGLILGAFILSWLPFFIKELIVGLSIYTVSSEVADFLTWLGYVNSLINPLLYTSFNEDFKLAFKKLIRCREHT
Assay: 5-HT1E receptor antagonists, primary screen, cell-based, HTS (AID 571);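 further: signal is the 460 over 535 nm emission ratio of beta-lactamase substrate; 0% = agonist plus DMSO wells and 100% = wells without agonist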
Settings: CHO 5-HT1E Ga15 NFAT-bla reporter, FRET, antagonist; at 6 µM; hits give high values

Question: Which inhibition does the source give for Cc1cccc(Cn2c(SCCO)nc3c2c(=O)n(C)c(=O)n3C)c1 here?
Answer: The inhibition was -1.41%.

Question: How did the inhibition turn out when CN(C)CCCNC(=O)c1ccc2[nH]c3ccccc3c2c1 was run?
Answer: The inhibition was -3.46%.

Question: For C=CCN(CC=C)C(=O)CN1C(=O)c2ccccc2C1=O, which inhibition is on record?
Answer: The inhibition was 1.46%.

Question: With CC1(C)CC(=O)C=C(NCCCNC2CCCCC2)C1 as the compound, how does the inhibition read?
Answer: Its inhibition is 7.98%.

Question: Which inhibition does the source give for Nc1nonc1-c1nc2ccccc2n1Cc1ccc(F)cc1 here?
Answer: Its inhibition is 8.52%.

Question: Which inhibition does the source give for O=C(c1cnn2ccccc12)N1CCc2ccccc21 here?
Answer: Its inhibition is -4.32%.

Question: How did the inhibition turn out when O=C(Cn1c(=S)nc2ccccn21)N1CCc2ccccc2C1 was run?
Answer: Its inhibition is -1.67%.

Question: For CCCCC(=O)Nc1ccc2c(c1)OCCO2, which inhibition is on record?
Answer: The inhibition was -10.5%.

Question: CCC(C)(C)n1nnnc1C(c1cccs1)N1CCN(c2nc3ccccc3s2)CC1 (stereo not drawn) was tested. Which inhibition did it give?
Answer: Its inhibition is 3.71%.

Question: Which inhibition does the source give for CC1CCCC(NC(=O)CSc2nccn2C)C1C (stereo not drawn) here?
Answer: The inhibition was 2.04%.

Question: Which inhibition does the source give for COc1cccc(-c2cc3nc4c(c(N5CCC6(CC5)OCCO6)n3n2)CCCC4)c1 here?
Answer: Its inhibition is 28.7% (active).

Question: How did the inhibition turn out when CCCOc1ccccc1C1CC(=O)Nc2cc3c(cc21)OCO3 (stereo not drawn) was run?
Answer: The inhibition was 52.8% (active).

Question: Which inhibition does the source give for Cc1nnc2sc(-c3ccco3)nn12 here?
Answer: The inhibition was -3.05%.

Question: For Oc1c(C(c2cccs2)N2CCN(c3ccc(F)cc3)CC2)sc2ncnn12 (stereo not drawn), which inhibition is on record?
Answer: The inhibition was -14%.

Question: Which inhibition does the source give for Cc1cccc(-n2c(O)c(C=Nc3ccccc3N)c(=O)[nH]c2=O)c1 here?
Answer: Its inhibition is -5.35%.

Question: For COc1ccc(-c2ccc(Nc3ccc(S(=O)(=O)N4CCCC4)cc3)nn2)cc1OC, which inhibition is on record?
Answer: The inhibition was 20.8%.

Question: CC[C@H]1CN2CCc3cc(OC)c(OC)cc3[C@@H]2C[C@@H]1C[C@H]1NCCc2cc(OC)c(OC)cc21 was tested. Which inhibition did it give?
Answer: The inhibition was 92.4% (active).

Question: For Fc1ccc2[nH]c3c(N4CCN(Cc5ccc6c(c5)OCO6)CC4)ncnc3c2c1, which inhibition is on record?
Answer: Its inhibition is 27.4%.

Question: COCCNC(=O)C(c1ccc(C)o1)N(Cc1cccs1)C(=O)c1snc(C(N)=O)c1N (stereo not drawn) was tested. Which inhibition did it give?
Answer: Its inhibition is -3.57%.

Question: Which inhibition does the source give for COc1cc(OC)c(C(=O)Nc2ccc(N(C)C)cc2)cc1OC here?
Answer: The inhibition was -7.5%.

Question: Cc1cc(NCc2ccco2)n2c(nc3ccccc32)c1C#N was tested. Which inhibition did it give?
Answer: The inhibition was 11.1%.

Question: COC(=O)CNS(=O)(=O)c1ccc(Cc2ccc(S(=O)(=O)NCC(=O)OC)cc2)cc1 was tested. Which inhibition did it give?
Answer: Its inhibition is 3.6%.

Question: COc1ccc(CCNC(=O)c2ccc3c(c2)NC(=O)C(N2CCOCC2)S3)cc1OC (stereo not drawn) was tested. Which inhibition did it give?
Answer: Its inhibition is -4.16%.

Question: Which inhibition does the source give for CCOc1cc(-c2noc(CCC(=O)N3CCOCC3)n2)ccc1OC here?
Answer: Its inhibition is 8.36%.

Question: With CCCCCC(=O)Nc1ccc2oc(-c3ccncc3)nc2c1 as the compound, how does the inhibition read?
Answer: Its inhibition is 4%.

Question: Which inhibition does the source give for Nc1ccc(SCCN2C(=O)c3ccccc3C2=O)cc1 here?
Answer: The inhibition was -1.04%.

Question: With Cc1ccccc1-n1c(SCC(=O)NCc2cccs2)nnc1-c1ccncc1 as the compound, how does the inhibition read?
Answer: Its inhibition is -6.81%.

Question: Which inhibition does the source give for O=C1c2ccccc2-c2ncnc3c(N4CCOCC4)cc(N4CCOCC4)c1c23 here?
Answer: Its inhibition is 38.7% (active).
